Test results from PubChem BioAssay.
Values joined by “and” are separate entries in the source; they are usually repeats but may differ in a detail not shown here. Equal values may be shown once. Active and inactive are the calls of the source.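 The calls were made as follows: active = inhibition at or above 50% relative to wild type and mutant plate controls; inactive = inhibition below 50%.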

Assay: inhibitors of Chlamydomonas gravitaxis, primary screen, whole organism, Chlamydomonas reinhardtii, WT vs cilia-less mutant, absorbance, 96-well (AID 463189);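 also: 0% = wild type cc124 cells in DMSO and 100% = ciliumless bld1 mutant cells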
Details: OD600 absorbance, 2 days, at 10 µM, hits give high values

inhibition, inactive:
CCc1cccc(N(C)C(N)=Nc2cccc3ccccc23)c1 -1.11%
CC(C)(C(=O)O)c1ccc(C(O)CCCN2CCC(C(O)(c3ccccc3)c3ccccc3)CC2)cc1 (centres undefined) -1.29%
NCCCCCCNS(=O)(=O)c1cccc2c(Cl)cccc12 7.85%
Nc1ncnc2c1ncn2C1CCCO1 (centres undefined) -5.2%
Nc1ncnc2c1nc(Sc1ccc(Cl)cc1)n2C1OC2COP(=O)(O)O[C@@H]2[C@@H]1O (some centres undefined) 9.99%
NCCS 8.28%
CC(=O)OCC1=C(C(=O)O)N2C(=O)[C@@H](NC(=O)CSc3ccncc3)[C@H]2SC1 6.67%
CC(C)NCC(O)c1ccc(O)c(O)c1 (centres undefined) -5.24% and 12.5%
CN(C)CC[C@@H](c1ccc(Cl)cc1)c1ccccn1 32.3%
COc1ccc(-c2ccc(N)[n+](CCCC(=O)O)n2)cc1 7.29%
O=C(O)c1ccccc1Nc1cccc(OCc2ccc3ccccc3n2)c1 8.8%
COc1ccc(NC(=O)c2ccc(-c3ccc(-c4noc(C)n4)cc3C)cc2)cc1N1CCN(C)CC1 47.6%
COc1ccc2c(c1)c(CC(=O)O)c(C)n2Cc1ccc(F)cc1 4.4%
CCCOc1ccccc1-c1nc2n[nH]nc2c(=O)[nH]1 -8.54%
Cc1cccc(C)c1OCC(N)C(C)C (centres undefined) 9.25%
C[C@H](NC(=O)/C(C#N)=C/c1ccc(O)c(O)c1)c1ccccc1 -0.423%
CCCN(CCC)CCc1cccc2c1CC(=O)N2 4.03%
Nc1nc(SCc2ccc([N+](=O)[O-])cc2)c2ncn([C@@H]3O[C@H](CO)[C@H](O)C3O)c2n1 (some centres undefined) -2.89%
O=C(O)CCC(NC(=O)c1ccccc1C(=O)O)C(=O)O (centres undefined) 1.62%
N#C/C(=C\c1ccc(O)c(O)c1)C(=O)NCCc1ccccc1 -1.25%
CCCCCCC/C=C\CCCCCCCCC(=O)O 9.07%
COc1cccc(OC)c1OCCNCC1CSc2ccccc2O1 (centres undefined) 10.3%
CN1CC(O)C(O)C(O)C1CO (centres undefined) 10.5%
OC[C@H]1O[C@@H](n2cnc3c(NC4CCCC4)ncnc32)C(O)[C@H]1O (some centres undefined) 2.66%
S=C(Nc1ccccc1)Nc1nccs1 7.29%
COc1ccccc1OCC(O)CN1CCN(CC(=O)Nc2c(C)cccc2C)CC1 (centres undefined) 8.13%
CC12CC3CC(C)(C1)CC(N)(C3)C2 3.51%
CC(=O)N[C@@H](Cc1c[nH]c2ccccc12)C(=O)OCc1cc(C(F)(F)F)cc(C(F)(F)F)c1 -0.535%
C[C@](N)(Cc1ccc(O)c(O)c1)C(=O)O 5.26%
NS(=O)(=O)c1cccc2c1c([N+](=O)[O-])cc1nc(O)c(O)nc12 0.793%
COc1c2c(nc3ccccc13)OC(C(C)(O)CO)C2 (centres undefined) 6.88%
Fc1ccc(CN(C2=NCCN2)c2c(Cl)cccc2Cl)cc1 -0.588%
NCC(O)(CS(=O)(=O)O)c1ccc(Cl)cc1 (centres undefined) 30.8%
C=Cc1c(C)c2cc3[nH]c(cc4nc(cc5nc(cc1[nH]2)C(C)=C5CCC(=O)O)C(CCC(=O)O)=C4C)c(C)c3C=C 9.54%
Cc1cccc(C)c1OCC(C)N (centres undefined) 7.46%
CCCCCCCCCCCCCCCC(=O)NCC(COP(=O)([O-])OCC[N+](C)(C)C)OCC (centres undefined) -1.73%
O=C(O)c1cc(=O)c2ccc(Cl)cc2[nH]1 4.9%
OCC1O[C@H](O)C(Cl)C(O)C1O (some centres undefined) 4.68%
COc1cc(C(O)C(=O)O)ccc1O (centres undefined) 2.56%
